# Test results from PubChem BioAssay.
# Values without a mark were called inactive. For part of these data: Measured potencies and affinities stand elsewhere. Calls of active or inactive are those of the source.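 Rule for the calls, unless noted: active = earlier screen potentiator hit that boosts the TRPC4 ion channel at some dose, with a dose response; inactive = no potentiation, no dose response, or not a prior hit.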
# Experiments:
# [1] = system: TRPC4 beta (transient receptor potential cation channel C4), mouse; test: TRPC4 cation channel opening, retest – cell-based, Fluo4 calcium, HEK293 TRPC4beta/mu-opioid, duplicates, 10 µM, confirmation (AID 2426;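 active = fluorescence ratio normalized to control raised more than 50% in primary screen plus both repeat runs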); conditions: Fluo4 calcium fluorescence, at 10 µM; hits give high values
# [2] = system: transient receptor potential cation channel C4 beta (TRPC4), mouse; test: TRPC4 cation channel opening, second retest – cell-based, second round, Fluo4, HEK293 TRPC4beta/mu-opioid, 1 µM, confirmation (AID 2461;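 active = primary screen active and over 50% activation in each of two duplicate runs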); conditions: Fluo4 calcium fluorescence, at 1 µM; hits give high values
# [3] = system: TRPC4 (transient receptor potential cation channel C4 beta), mouse; test: potentiation of DAMGO EC20 TRPC4 response – cell-based, second round, Fluo-4, HEK293 TRPC4beta/mu-opioid, 1 µM, confirmation (AID 2554;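 active = primary screen hit whose fluorescence ratio, in both repeats, exceeds the weak agonist control mean by 3 SD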); conditions: DAMGO EC20, Fluo-4 calcium flux, at 1 µM; hits give high values
# [4] = system: TRPC4 beta (transient receptor potential cation channel C4), mouse; test: potentiation of DAMGO EC20 TRPC4 response – cell-based, Fluo-4, HEK293 TRPC4beta/mu-opioid, confirmation (AID 2555;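 active = primary screen hit whose calcium fluorescence ratio, in both repeats, exceeds the weak agonist control mean by 3 SD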); conditions: DAMGO EC20, Fluo-4 calcium flux, at 10 µM; hits give high values
# [5] = biological target: Short transient receptor potential channel 4 (Mus musculus) (UniProt Q9QUQ5); test: blockers of DAMGO-evoked TRPC4 calcium flux – cell-based, Fluo4, HEK293 TRPC4beta/mu-opioid, confirmation (AID 2636;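 active = calcium signal cut by more than 3 SD below the full-agonist control yet still positive, in both repeats and the earlier primary screen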); conditions: at 10 µM; hits give high values
# [6] = biological target: Short transient receptor potential channel 4 (Mus musculus) (UniProt Q9QUQ5); test: blockers of DAMGO-evoked TRPC4 calcium flux – cell-based, second round, Fluo4, HEK293 TRPC4beta/mu-opioid, 1 µM, confirmation (AID 2637;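 active = calcium signal ratio cut to more than 3 SD under the fully stimulated control mean yet still positive, in both repeats and the primary screen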); conditions: at 1 µM; hits give high values
# [7] = biological target: Short transient receptor potential channel 4 (Mus musculus) (UniProt Q9QUQ5); test: calcium entry via TRPC4 opening agents – cell-based, HEK293 TRPC4/mu-opioid, Fluo-4 calcium, dose response (AID 434937;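 active = primary screen activator hit with a dose response curve and TRPC4 channel activation at any tested dose; inactive = no activation, no dose response, or not a primary hit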)
# [8] = biological target: Short transient receptor potential channel 4 (Mus musculus) (UniProt Q9QUQ5); test: potentiation of DAMGO-evoked TRPC4 calcium signal – cell-based, HEK293 TRPC4/mu-opioid, Fluo-4 calcium, EC20 DAMGO, dose response (AID 434941);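 note: calcium entry triggered by an EC20 dose of DAMGO at the co-expressed mu-opioid receptor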
# [9] = biological target: Short transient receptor potential channel 4 (Mus musculus) (UniProt Q9QUQ5); test: block of DAMGO-driven TRPC4 calcium entry – cell-based, HEK293 TRPC4/mu-opioid, Fluo-4 calcium, dose response (AID 434942;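 active = primary screen inhibitor hit that blocks the TRPC4 channel at some tested dose, yielding a dose curve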)
# [10] = biological target: Short transient receptor potential channel 6 (Mus musculus) (UniProt Q61143); test: TRPC6 blockade by TRPC4 inhibitor hits – cell-based, HEK293, membrane potential dye, duplicate, selectivity assay for TRPC4 inhibitor project, confirmation (AID 434948;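 active = active in primary screen and both duplicates, each dropping signal beyond three positive-control SD with fluorescence still positive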); conditions: HEK293 TRPC6, membrane potential dye fluorescence, at 10 µM, stimulated with maximal-effect acetylcholine; hits give high values
# [11] = biological target: Short transient receptor potential channel 6 (Mus musculus) (UniProt Q61143); test: TRPC6 opening by TRPC4 activator hits – cell-based, HEK293, membrane potential dye, duplicate, selectivity assay for TRPC4 activator project, confirmation (AID 434950;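 active = membrane potential signal rise above negative control mean plus 3 SD in both duplicates, also active in the earlier TRPC4 screen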;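 for activation: 0% = buffer only wells and 100% = acetylcholine maximal-effect wells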); conditions: HEK293 TRPC6, membrane potential fluorescence, at 10 µM; activation: hits give high values; outcome: activation
# [12] = biological target: Short transient receptor potential channel 6 (Mus musculus) (UniProt Q61143); test: positive modulators of mouse TRPC6 channel – HEK293 cells, membrane potential dye, duplicate, selectivity assay for TRPC4 potentiator project, confirmation (AID 434952;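 active = compound raising the membrane signal above positive-control mean plus 3 SD in both repeats, and a primary screen hit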); conditions: HEK293 TRPC6, membrane potential dye fluorescence, at 10 µM, maximal acetylcholine added after compound; hits give high values
# [13] = biological target: Short transient receptor potential channel 4 (Mus musculus) (UniProt Q9QUQ5); test: calcium flux activators in TRPC4/5HT1a cells, counter-screen for TRPC4 activator project, cell-based, second counter screen, HEK293 TRPC4/5HT1a, Fluo-4 (AID 434977;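 active = calcium signal rise above buffer-control mean plus 5 SD in both duplicates, and also a hit in the primary screen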); conditions: Fluo-4 calcium flux, at 10 µM; hits give high values
# [14] = serotonin-gated TRPC4 signal block – cell-based, second counter screen, HEK293 TRPC4/5HT1a, Fluo-4, counter-screen for TRPC4 inhibitor project, confirmation (AID 434978;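 active = primary screen active whose calcium signal fell more than 3 SD beyond the full-serotonin control mean in both duplicate plates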;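 note: serotonin given first at submaximal then at maximal dose after compound preincubation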); conditions: Fluo-4 calcium flux, at 10 µM, serotonin added to trigger calcium flux; hits give high values
# [15] = system: TRPC4 (mouse), co-expressed with 5HT1a in HEK293; test: enhancement of serotonin-evoked TRPC4 response – cell-based, second counter screen, HEK293 TRPC4/5HT1a, Fluo-4, counter-screen for TRPC4 potentiator project, confirmation (AID 434979;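 active = signal rise over 3 SD above mean of control wells given weak agonist, in both repeats and first screen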); conditions: Fluo-4 calcium flux, at 10 µM, serotonin added at its EC20 dose; hits give high values
# [16] = nonspecific calcium rise without TRPC4 – cell-based, HEK293 mu-opioid receptor line, counter-screen for TRPC4 activator project, confirmation (AID 449723;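 active = hit in primary screen, with calcium signal over 5 SD above buffer well mean in both duplicates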;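 note: counter screen cells carry the mu-opioid receptor alone and lack TRPC4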); conditions: HEK293 mu-opioid cells, Fluo-4 calcium fluorescence, at 10 µM; hits give high values
# [17] = nonspecific potentiation of DAMGO calcium response – cell-based, HEK293 mu-opioid receptor line, counter-screen for TRPC4 allosteric potentiator project, confirmation (AID 449724;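 active = calcium signal rise more than 3 SD above the low-dose agonist control mean, in both duplicate plates and the primary screen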); conditions: HEK293 mu-opioid receptor cells, Fluo-4 calcium flux, at 10 µM, compound added before EC20 DAMGO stimulus; hits give high values
# Short transient receptor potential channel 6 (Mus musculus), sequence (Q61143 whole entry, looked up): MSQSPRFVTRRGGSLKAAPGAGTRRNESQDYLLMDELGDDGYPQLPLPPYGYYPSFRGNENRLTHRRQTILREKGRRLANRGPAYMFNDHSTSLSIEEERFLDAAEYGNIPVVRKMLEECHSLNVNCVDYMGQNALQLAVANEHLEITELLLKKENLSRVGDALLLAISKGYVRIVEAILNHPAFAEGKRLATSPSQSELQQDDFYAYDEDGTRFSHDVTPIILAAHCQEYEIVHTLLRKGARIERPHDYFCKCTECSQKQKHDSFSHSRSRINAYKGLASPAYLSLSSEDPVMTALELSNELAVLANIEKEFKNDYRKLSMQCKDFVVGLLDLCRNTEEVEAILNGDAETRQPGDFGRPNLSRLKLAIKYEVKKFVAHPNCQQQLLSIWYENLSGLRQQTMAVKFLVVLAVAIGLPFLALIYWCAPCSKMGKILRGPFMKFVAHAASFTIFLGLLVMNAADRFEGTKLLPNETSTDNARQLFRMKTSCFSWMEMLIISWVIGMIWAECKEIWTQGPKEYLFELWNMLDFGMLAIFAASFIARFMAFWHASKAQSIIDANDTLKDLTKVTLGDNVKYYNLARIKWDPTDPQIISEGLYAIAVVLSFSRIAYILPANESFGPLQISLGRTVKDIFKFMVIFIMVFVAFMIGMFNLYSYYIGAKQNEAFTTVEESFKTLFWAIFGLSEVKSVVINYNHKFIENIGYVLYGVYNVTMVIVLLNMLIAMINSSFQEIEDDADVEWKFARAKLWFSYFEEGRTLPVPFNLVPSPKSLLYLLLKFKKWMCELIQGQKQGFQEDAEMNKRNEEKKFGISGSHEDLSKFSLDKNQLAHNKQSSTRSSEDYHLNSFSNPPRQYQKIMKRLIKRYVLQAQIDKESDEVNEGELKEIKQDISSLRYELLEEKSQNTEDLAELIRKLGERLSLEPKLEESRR
# Short transient receptor potential channel 4 (Mus musculus), sequence (Q9QUQ5 whole entry, looked up): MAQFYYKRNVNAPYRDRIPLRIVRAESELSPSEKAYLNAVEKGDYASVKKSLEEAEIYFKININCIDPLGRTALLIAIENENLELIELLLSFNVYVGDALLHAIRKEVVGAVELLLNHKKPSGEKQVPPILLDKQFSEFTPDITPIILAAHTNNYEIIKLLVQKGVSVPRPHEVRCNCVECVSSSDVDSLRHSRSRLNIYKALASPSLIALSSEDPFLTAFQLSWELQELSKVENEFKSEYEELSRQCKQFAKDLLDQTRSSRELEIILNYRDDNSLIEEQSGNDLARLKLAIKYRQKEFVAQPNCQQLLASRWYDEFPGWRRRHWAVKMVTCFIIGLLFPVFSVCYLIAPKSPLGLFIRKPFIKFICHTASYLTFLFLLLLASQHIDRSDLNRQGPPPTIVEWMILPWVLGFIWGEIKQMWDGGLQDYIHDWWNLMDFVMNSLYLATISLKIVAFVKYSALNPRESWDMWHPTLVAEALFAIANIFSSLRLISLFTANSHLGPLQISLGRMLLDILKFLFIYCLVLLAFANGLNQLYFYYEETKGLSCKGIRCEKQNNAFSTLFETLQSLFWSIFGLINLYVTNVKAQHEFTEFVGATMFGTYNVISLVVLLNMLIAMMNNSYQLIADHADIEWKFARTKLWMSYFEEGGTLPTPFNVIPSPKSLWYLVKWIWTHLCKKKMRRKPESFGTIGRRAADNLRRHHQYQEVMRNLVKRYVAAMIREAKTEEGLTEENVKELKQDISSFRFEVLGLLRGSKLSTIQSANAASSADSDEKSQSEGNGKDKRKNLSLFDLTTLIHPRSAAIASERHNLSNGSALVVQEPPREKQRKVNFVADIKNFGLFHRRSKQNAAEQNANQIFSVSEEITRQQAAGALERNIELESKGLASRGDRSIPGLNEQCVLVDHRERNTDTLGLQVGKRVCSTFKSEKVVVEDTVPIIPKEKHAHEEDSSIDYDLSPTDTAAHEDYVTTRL
smiles,measurement,setting,value
CC1CCC2C(C1)c1sc(=O)[nH]c1SC2(C)C (stereo not given),outcome,[1],inactive
same,outcome,[2],inactive
same,outcome,[3],inactive
same,outcome,[4],inactive
same,outcome,[5],inactive
same,outcome,[6],inactive
same,outcome,[7],inactive
same,outcome,[8],inactive
same,outcome,[9],inactive
same,outcome,[10],inactive
same,outcome,[11],inactive
same,outcome,[12],inactive
same,outcome,[13],inactive
same,outcome,[14],inactive
same,outcome,[15],inactive
same,outcome,[16],inactive
same,outcome,[17],inactive
N=c1oc2ccc(Cl)cc2cc1C(=O)NC1CCCCCC1,outcome,[1],inactive
same,outcome,[2],inactive
same,outcome,[3],inactive
same,outcome,[4],inactive
same,outcome,[5],inactive
same,outcome,[6],inactive
same,outcome,[7],inactive
same,outcome,[8],inactive
same,outcome,[9],inactive
same,outcome,[10],inactive
same,outcome,[11],inactive
same,outcome,[12],inactive
same,outcome,[13],inactive
same,outcome,[14],inactive
same,outcome,[15],inactive
same,outcome,[16],inactive
same,outcome,[17],inactive
O=[N+]([O-])c1ccc(N2CCCC2)nc1N1CCCC1,outcome,[1],inactive
same,outcome,[2],inactive
same,outcome,[3],inactive
same,outcome,[4],inactive
same,outcome,[5],inactive
same,outcome,[6],inactive
same,outcome,[7],inactive
same,outcome,[8],inactive
same,outcome,[9],inactive
same,outcome,[10],inactive
same,outcome,[11],inactive
same,outcome,[12],inactive
same,outcome,[13],inactive
same,outcome,[14],inactive
same,outcome,[15],inactive
same,outcome,[16],inactive
same,outcome,[17],inactive
O=c1[nH][nH]c(-c2ccccc2)c1C=Nc1ccc(F)cc1F,outcome,[1],inactive
same,outcome,[2],inactive
same,outcome,[3],inactive
same,potentiation,[4],119% (active)
same,outcome,[5],inactive
same,outcome,[6],inactive
same,outcome,[7],inactive
same,outcome,[8],inactive
same,outcome,[9],inactive
same,outcome,[10],inactive
same,outcome,[11],inactive
same,outcome,[12],inactive
same,outcome,[13],inactive
same,outcome,[14],inactive
same,potentiation,[15],86% (active)
same,outcome,[16],inactive
same,outcome,[17],inactive
CCOc1cc(O)c(-c2[nH]ncc2-c2nc(C)cs2)cc1CC,outcome,[1],inactive
same,outcome,[2],inactive
same,outcome,[3],inactive
same,potentiation,[4],21% (active)
same,outcome,[5],inactive
same,outcome,[6],inactive
same,outcome,[7],inactive
same,outcome,[8],inactive
same,outcome,[9],inactive
same,outcome,[10],inactive
same,outcome,[11],inactive
same,outcome,[12],inactive
same,outcome,[13],inactive
same,outcome,[14],inactive
same,potentiation,[15],20% (active)
same,outcome,[16],inactive
same,outcome,[17],inactive
CC(=O)n1cc([C@@H]2C=C(C(=O)NCc3ccccc3)O[C@H](OCc3ccc(CO)cc3)C2)c2ccccc21,outcome,[1],inactive
same,outcome,[2],inactive
same,outcome,[3],inactive
same,outcome,[4],inactive
same,outcome,[5],inactive
same,outcome,[6],inactive
same,outcome,[7],inactive
same,outcome,[8],inactive
same,outcome,[9],inactive
same,outcome,[10],inactive
same,outcome,[11],inactive
same,outcome,[12],inactive
same,outcome,[13],inactive
same,outcome,[14],inactive
same,potentiation,[15],14.7% (active)
same,outcome,[16],inactive
same,outcome,[17],inactive
Cn1c(CN2CCN(c3ccccc3NS(C)(=O)=O)CC2)nc2ccccc21,outcome,[1],inactive
same,outcome,[2],inactive
same,outcome,[3],inactive
same,outcome,[4],inactive
same,outcome,[5],inactive
same,outcome,[6],inactive
same,outcome,[7],inactive
same,outcome,[8],inactive
same,outcome,[9],inactive
same,outcome,[10],inactive
same,outcome,[11],inactive
same,outcome,[12],inactive
same,outcome,[13],inactive
same,outcome,[14],inactive
same,outcome,[15],inactive
same,outcome,[16],inactive
same,outcome,[17],inactive
C=CCNC(=S)N1CCN(C2CCCCC2)CC1,outcome,[1],inactive
same,outcome,[2],inactive
same,potentiation,[3],53% (active)
same,potentiation,[4],36% (active)
same,outcome,[5],inactive
same,outcome,[6],inactive
same,outcome,[7],inactive
same,outcome,[8],inactive
same,outcome,[9],inactive
same,outcome,[10],inactive
same,outcome,[11],inactive
same,outcome,[12],inactive
same,outcome,[13],inactive
same,outcome,[14],inactive
same,potentiation,[15],18.6% (active)
same,outcome,[16],inactive
same,outcome,[17],inactive
O=C(C[n+]1cc(-c2ccc(Br)cc2)n2c1CCCCC2)c1ccccc1,outcome,[1],inactive
same,outcome,[2],inactive
same,outcome,[3],inactive
same,outcome,[4],inactive
same,outcome,[5],inactive
same,outcome,[6],inactive
same,outcome,[7],inactive
same,outcome,[8],inactive
same,outcome,[9],inactive
same,outcome,[10],inactive
same,outcome,[11],inactive
same,outcome,[12],inactive
same,outcome,[13],inactive
same,outcome,[14],inactive
same,outcome,[15],inactive
same,outcome,[16],inactive
same,outcome,[17],inactive
O=C(O)CCC(=O)N1CCN(c2nc3ccccc3s2)CC1,outcome,[1],inactive
same,outcome,[2],inactive
same,outcome,[3],inactive
same,potentiation,[4],11% (active)
same,outcome,[5],inactive
same,outcome,[6],inactive
same,outcome,[7],inactive
same,outcome,[8],inactive
same,outcome,[9],inactive
same,outcome,[10],inactive
same,outcome,[11],inactive
same,outcome,[12],inactive
same,outcome,[13],inactive
same,outcome,[14],inactive
same,potentiation,[15],21.2% (active)
same,outcome,[16],inactive
same,outcome,[17],inactive
CCCCCc1ccc(OCCCC[n+]2ccccc2)c(CCCCC)c1,outcome,[1],inactive
same,outcome,[2],inactive
same,outcome,[3],inactive
same,outcome,[4],inactive
same,outcome,[5],inactive
same,outcome,[6],inactive
same,outcome,[7],inactive
same,outcome,[8],inactive
same,outcome,[9],inactive
same,outcome,[10],inactive
same,outcome,[11],inactive
same,outcome,[12],inactive
same,outcome,[13],inactive
same,outcome,[14],inactive
same,outcome,[15],inactive
same,outcome,[16],inactive
same,outcome,[17],inactive
OC1(c2ccc(Br)cc2)CN(c2ccccc2)C2=[N+]1CCS2 (stereo not given),outcome,[1],inactive
same,outcome,[2],inactive
same,outcome,[3],inactive
same,outcome,[4],inactive
same,outcome,[5],inactive
same,outcome,[6],inactive
same,outcome,[7],inactive
same,outcome,[8],inactive
same,outcome,[9],inactive
same,outcome,[10],inactive
same,activation,[11],36.5% (active)
same,outcome,[12],inactive
same,outcome,[13],inactive
same,outcome,[14],inactive
same,outcome,[15],inactive
same,outcome,[16],inactive
same,outcome,[17],inactive
CN(C)CCCNc1ncnc2c1cnn2-c1ccccc1,outcome,[1],inactive
same,outcome,[2],inactive
same,potentiation,[3],16% (active)
same,potentiation,[4],17% (active)
same,outcome,[5],inactive
same,outcome,[6],inactive
same,outcome,[7],inactive
same,outcome,[8],inactive
same,outcome,[9],inactive
same,outcome,[10],inactive
same,outcome,[11],inactive
same,outcome,[12],inactive
same,outcome,[13],inactive
same,outcome,[14],inactive
same,potentiation,[15],28.6% (active)
same,outcome,[16],inactive
same,outcome,[17],inactive
CN1CCN(Cc2nc3ccccc3n2C)CC1CCO (stereo not given),outcome,[1],inactive
same,outcome,[2],inactive
same,outcome,[3],inactive
same,outcome,[4],inactive
same,outcome,[5],inactive
same,outcome,[6],inactive
same,outcome,[7],inactive
same,outcome,[8],inactive
same,outcome,[9],inactive
same,outcome,[10],inactive
same,outcome,[11],inactive
same,outcome,[12],inactive
same,outcome,[13],inactive
same,outcome,[14],inactive
same,potentiation,[15],9.01% (active)
same,outcome,[16],inactive
same,outcome,[17],inactive
CCc1c(C)nc2ccc(Br)cc2c1SCCC#N,outcome,[1],inactive
same,outcome,[2],inactive
same,outcome,[3],inactive
same,outcome,[4],inactive
same,outcome,[5],inactive
same,outcome,[6],inactive
same,outcome,[7],inactive
same,outcome,[8],inactive
same,outcome,[9],inactive
same,outcome,[10],inactive
same,outcome,[11],inactive
same,outcome,[12],inactive
same,outcome,[13],inactive
same,outcome,[14],inactive
same,outcome,[15],inactive
same,outcome,[16],inactive
same,outcome,[17],inactive
